According to PubChem BioAssay:
Unmarked numbers belong to inactive results. Active and inactive are the calls of the source.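 Rule for the calls, unless noted: active = compound raises GLP1 secretion from the human gut endocrine cells, with no numeric limit stated; inactive = the rest.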

Assay: glucagon-like peptide 1 release enhancers, primary assay, NCI-H716 cell line, NPC library (AID 1117341); note: reference of the scale not given here
Settings: NCI-H716 cells, at 10 µM, stronger effect = higher value

| Compound | GLP1 secretion stimulation [%] |
| --- | --- |
| NS(=O)(=O)c1cc(-c2nn[nH]n2)c(NCc2cccs2)cc1Cl | -0.2 |
| CCCCNC(=O)NS(=O)(=O)c1ccc(N)cc1 | 1.9 |
| CCCC(CCC)C(N)=O | 16.4 |
| COc1ccc(CC2c3cc(OC)c(OC)cc3CCN2CCC(=O)OCCCCCOC(=O)CCN2CCc3cc(OC)c(OC)cc3C2Cc2ccc(OC)c(OC)c2)cc1OC (stereo not drawn) | -3.9 |
| CC1(C)OC(=O)Nc2ccc(Br)cc21 | -2 |
| COC(=O)C1=C(C)NC(COC(N)=O)=C(C(=O)OC(C)C)C1c1cccc(Cl)c1Cl (stereo not drawn) | 0.3 |
| CCO[C@@H]1O[C@H](C(COCc2ccccc2)OCc2ccccc2)[C@H](OCc2ccccc2)[C@H]1O (stereo partly drawn) | 6.9 |
| Oc1cn2c(n1)Nc1ccc(Cl)c(Cl)c1C2 | 4.1 |
| NC(=Nc1ccccc1)Nc1ccccc1 | 2.8 |
| CCOC(=O)OCC/C(SC(=O)OCC)=C(\C)N(C=O)Cc1cnc(C)nc1N | 2.9 |
| CC(C)C(=O)Nc1cccc(C(F)(F)F)c1 | 4.8 |
| C/C(=C(\CCO)SS/C(CCO)=C(\C)N(C=O)Cc1cnc(C)nc1N)N(C=O)Cc1cnc(C)nc1N | -0.7 |
| COc1cc(C(=S)N2CCOCC2)cc(OC)c1OC | -0.3 |
| CC(C)(C)c1cc(C=O)cc(C(C)(C)C)c1O | 0.6 |
| O=c1[nH]c(=O)n([C@H]2O[C@H](CO)[C@@H](O)[C@@H]2O)cc1/C=C\Br | 1.5 |
| Cc1c(F)cc2c(=O)c(C(=O)O)cn3c2c1CCC3C (stereo not drawn) | 1.5 |
| CC(=O)Oc1ccc(C2(c3ccc(OC(C)=O)cc3)Oc3ccccc3NC2=O)cc1 | 1.6 |
| COc1ccnc2c1CCCCC2S(=O)c1nc2ccccc2[nH]1 (stereo not drawn) | 9.2 |
| CCN(CC)C(=O)C1CN2CCc3cc(OC)c(OC)cc3C2CC1OC(C)=O (stereo not drawn) | 10.9 |
| CCOC(=O)Cn1cccc1-c1nc(-c2ccc(OC)cc2)c(-c2ccc(OC)cc2)s1 | -0.1 |

| Compound | GLP1 secretion stimulation [%] |
| --- | --- |
| N#C/C(=C1/SC[C@@H](c2ccc(Cl)cc2Cl)S1)n1ccnc1 | -1.8 |
| NC(=O)COCCN1CCN(C(c2ccccc2)c2ccc(Cl)cc2)CC1 (stereo not drawn) | 2.2 |
| O=C(CCCN1CCN(c2ccc(F)cc2)CC1)NC1c2ccccc2CSc2ccccc21 (stereo not drawn) | 3.7 |
| Cc1ccc(C(=O)C(=O)O)cc1C | -3.1 |
| CN1[C@@H]2CC[C@H]1CC(NC(=O)n1c(=O)[nH]c3ccccc31)C2 (stereo partly drawn) | 2.8 |
| CCOc1cc(OCC)c(C(=O)CCC(=O)O)cc1OCC | -1.3 |
| Cc1cc(NS(=O)(=O)c2ccc(N)cc2)nc(C)n1 | -0.1 |
| c1ccc2c(c1)CCc1ccccc1N2 | 2 |
| CCOC(=O)C(=O)CCc1ccccc1 | 5 |
| O=C(O)Cc1ccc2c(c1)C(=O)c1ccccc1CO2 | 1.7 |
| CN[C@H](CC(C)C)C(=O)N[C@H]1C(=O)N[C@@H](CC(N)=O)C(=O)N[C@H]2C(=O)N[C@H]3C(=O)N[C@H](C(=O)N[C@H](C(=O)O)c4cc(O)cc(O)c4-c4cc3ccc4O)[C@H](O)c3ccc(c(Cl)c3)Oc3cc2cc(c3O[C@@H]2OC(CO)[C@@H](O)[C@H](O)[C@@H]2O[C@H]2C[C@](C)(N)[C@H](O)[C@H](C)O2)Oc2ccc(cc2Cl)[C@H]1O (stereo partly drawn) | -0.9 |
| Oc1cccc(-c2c3nc(c(-c4cccc(O)c4)c4ccc([nH]4)c(-c4cccc(O)c4)c4nc(c(-c5cccc(O)c5)c5ccc2[nH]5)CC4)C=C3)c1 | 13.6 |
| CCC(CN)=C(c1ccccc1)c1ccccc1 | 2.2 |
| CC(C)=CCC/C(C)=C/CC/C(C)=C/C(=O)OCC(=O)[C@@]1(O)CC[C@H]2[C@@H]3CCC4=CC(=O)C=C[C@]4(C)[C@H]3[C@@H](O)C[C@@]21C | -0.8 |
| NNc1nnc(NN)c2ccccc12 | -3.3 |
| COc1cccc(CCc2ccccc2OCC(CN(C)C)OC(=O)CCC(=O)O)c1 (stereo not drawn) | 8.6 |
| CC(C)(Oc1ccc(Cl)cc1)C(=O)OCCCOC(=O)C(C)(C)Oc1ccc(Cl)cc1 | -0.1 |
| C/C=C/c1ccc(O)c(OC)c1 | -3.8 |
| Cc1ccccc1C(=O)Nc1ccc(C(=O)N2CCCC(N(C)C)c3ccccc32)cc1 (stereo not drawn) | 2.1 |

Assay: HCT116 colon cancer cell growth inhibition, primary screen, CellTiter-Glo luminescence, NPC library (AID 1117342;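 active = compounds that lower survival of HCT116 colon cancer cells in the luminescence readout, no numeric limit stated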)
Settings: at 20 µM (top of the series)

| Compound | inhibition of viability |
| --- | --- |
| NS(=O)(=O)c1cc(-c2nn[nH]n2)c(NCc2cccs2)cc1Cl | -19.7% |
| CCCCNC(=O)NS(=O)(=O)c1ccc(N)cc1 | 1.4% |
| CCCC(CCC)C(N)=O | 16.3% |
| COc1ccc(CC2c3cc(OC)c(OC)cc3CCN2CCC(=O)OCCCCCOC(=O)CCN2CCc3cc(OC)c(OC)cc3C2Cc2ccc(OC)c(OC)c2)cc1OC (stereo not drawn) | -6.4% |
| CC1(C)OC(=O)Nc2ccc(Br)cc21 | -4.8% |
| COC(=O)C1=C(C)NC(COC(N)=O)=C(C(=O)OC(C)C)C1c1cccc(Cl)c1Cl (stereo not drawn) | 99.8% (active) |
| CCO[C@@H]1O[C@H](C(COCc2ccccc2)OCc2ccccc2)[C@H](OCc2ccccc2)[C@H]1O (stereo partly drawn) | 81.6% (active) |
| Oc1cn2c(n1)Nc1ccc(Cl)c(Cl)c1C2 | -2.2% |
| NC(=Nc1ccccc1)Nc1ccccc1 | -1% |
| CCOC(=O)OCC/C(SC(=O)OCC)=C(\C)N(C=O)Cc1cnc(C)nc1N | -0.4% |
| CC(C)C(=O)Nc1cccc(C(F)(F)F)c1 | 0.9% |
| C/C(=C(\CCO)SS/C(CCO)=C(\C)N(C=O)Cc1cnc(C)nc1N)N(C=O)Cc1cnc(C)nc1N | 0.6% |
| COc1cc(C(=S)N2CCOCC2)cc(OC)c1OC | -1.2% |
| CC(C)(C)c1cc(C=O)cc(C(C)(C)C)c1O | 4.5% |
| O=c1[nH]c(=O)n([C@H]2O[C@H](CO)[C@@H](O)[C@@H]2O)cc1/C=C\Br | -27.5% |
| Cc1c(F)cc2c(=O)c(C(=O)O)cn3c2c1CCC3C (stereo not drawn) | 0.65% |
| CC(=O)Oc1ccc(C2(c3ccc(OC(C)=O)cc3)Oc3ccccc3NC2=O)cc1 | 83.3% (active) |
| COc1ccnc2c1CCCCC2S(=O)c1nc2ccccc2[nH]1 (stereo not drawn) | 27.5% |
| CCN(CC)C(=O)C1CN2CCc3cc(OC)c(OC)cc3C2CC1OC(C)=O (stereo not drawn) | 17.1% |
| CCOC(=O)Cn1cccc1-c1nc(-c2ccc(OC)cc2)c(-c2ccc(OC)cc2)s1 | 46% |

| Compound | inhibition of viability |
| --- | --- |
| N#C/C(=C1/SC[C@@H](c2ccc(Cl)cc2Cl)S1)n1ccnc1 | 101% (active) |
| NC(=O)COCCN1CCN(C(c2ccccc2)c2ccc(Cl)cc2)CC1 (stereo not drawn) | 7.4% |
| O=C(CCCN1CCN(c2ccc(F)cc2)CC1)NC1c2ccccc2CSc2ccccc21 (stereo not drawn) | 47.5% |
| Cc1ccc(C(=O)C(=O)O)cc1C | -6.7% |
| CN1[C@@H]2CC[C@H]1CC(NC(=O)n1c(=O)[nH]c3ccccc31)C2 (stereo partly drawn) | 23.7% |
| CCOc1cc(OCC)c(C(=O)CCC(=O)O)cc1OCC | 11.4% |
| Cc1cc(NS(=O)(=O)c2ccc(N)cc2)nc(C)n1 | -10.6% |
| c1ccc2c(c1)CCc1ccccc1N2 | -2.9% |
| CCOC(=O)C(=O)CCc1ccccc1 | 10.3% |
| O=C(O)Cc1ccc2c(c1)C(=O)c1ccccc1CO2 | -7.1% |
| CN[C@H](CC(C)C)C(=O)N[C@H]1C(=O)N[C@@H](CC(N)=O)C(=O)N[C@H]2C(=O)N[C@H]3C(=O)N[C@H](C(=O)N[C@H](C(=O)O)c4cc(O)cc(O)c4-c4cc3ccc4O)[C@H](O)c3ccc(c(Cl)c3)Oc3cc2cc(c3O[C@@H]2OC(CO)[C@@H](O)[C@H](O)[C@@H]2O[C@H]2C[C@](C)(N)[C@H](O)[C@H](C)O2)Oc2ccc(cc2Cl)[C@H]1O (stereo partly drawn) | -1.3% |
| Oc1cccc(-c2c3nc(c(-c4cccc(O)c4)c4ccc([nH]4)c(-c4cccc(O)c4)c4nc(c(-c5cccc(O)c5)c5ccc2[nH]5)CC4)C=C3)c1 | 109% (active) |
| CCC(CN)=C(c1ccccc1)c1ccccc1 | 78.6% (active) |
| CC(C)=CCC/C(C)=C/CC/C(C)=C/C(=O)OCC(=O)[C@@]1(O)CC[C@H]2[C@@H]3CCC4=CC(=O)C=C[C@]4(C)[C@H]3[C@@H](O)C[C@@]21C | 98.2% (active) |
| NNc1nnc(NN)c2ccccc12 | 22.6% |
| COc1cccc(CCc2ccccc2OCC(CN(C)C)OC(=O)CCC(=O)O)c1 (stereo not drawn) | 72.9% (active) |
| CC(C)(Oc1ccc(Cl)cc1)C(=O)OCCCOC(=O)C(C)(C)Oc1ccc(Cl)cc1 | 5.6% |
| C/C=C/c1ccc(O)c(OC)c1 | 8.25% |
| Cc1ccccc1C(=O)Nc1ccc(C(=O)N2CCCC(N(C)C)c3ccccc32)cc1 (stereo not drawn) | 80.2% (active) |
